From PubChem BioAssay (NCI)
This is part of a sample that, as a whole, favours compounds with a hit. Of some 83,000 tested, about 20% had one in any assay.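 Treatment: one concentration, 48 hours, 96-well format. Scoring: percent growth, with anything below 10 considered active.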 The source made the active and inactive calls.

Tests used:
Experiment in all cases: NCI-60 one-dose screen, 48 h (100 = growth as untreated, 0 = no growth, -100 = all killed)
Settings in all cases: 10 µM unless noted
[1] = test system: NCI-H23 lung
[2] = test system: NCI-H226 lung
[3] = test system: NCI-H322M lung
[4] = test system: HOP-62 NSCLC
[5] = test system: NCI-H460 lung
[6] = test system: HOP-92 NSCLC
[7] = test system: NCI-H522 lung
[8] = test system: A549/ATCC NSCLC
[9] = test system: 786-0 renal
[10] = test system: COLO 205 colon
[11] = test system: DU-145 prostate
[12] = test system: K-562 leukemia
[13] = test system: MALME-3M melanoma
[14] = test system: MDA-MB-231 breast
[15] = test system: RXF 393 renal
[16] = test system: SF-268 CNS
[17] = test system: SF-539 CNS
[18] = test system: UACC-257 melanoma
[19] = test system: M14 melanoma
[20] = test system: SF-295 CNS

Measured: growth

O=C(CI)Nc1ccc(O)c2ccccc12
inactive: [3] 104% | [4] 46.9% | [5] 32.5% | [8] 64.8% | [11] 41.9% | [18] 10.7%
active: [1] -7.45% | [2] -13.1% | [6] -24.8% | [7] -79.4% | [9] -22.5% | [10] -85.6% | [12] -16.2% | [13] -14% | [14] -11.8% | [15] -89.7% | [16] -0.419% | [17] -28.6% | [19] -58.9%

COc1ccc2nc(-c3c(-c4ccccc4)nc4ncccn34)[nH]c2c1
inactive: [1] 105% | [2] 106% | [3] 105% | [4] 108% | [5] 106% | [6] 111% | [7] 88.7% | [8] 97.8% | [9] 103% | [10] 108% | [11] 115% | [12] 101% | [13] 112% | [14] 99.3% | [15] 104% | [16] 109% | [17] 100% | [18] 105% | [19] 107%

COC(=O)CCCCCn1c2ccccc2c2c3c(c4c5ccccc5[nH]c4c21)C(=O)N(O)C3=O
active: [7] -60%
inactive: [1] 44.1% | [2] 74.4% | [3] 62.4% | [4] 26% | [5] 33.4% | [6] 79.4% | [8] 80.3% | [9] 76.6% | [10] 36.5% | [11] 80.6% | [12] 23.8% | [13] 96% | [14] 41.8% | [15] 64.9% | [16] 45.6% | [20] 59.6% | [17] 25.3% | [19] 39.5%

COc1cccc(-c2nn(-c3ccccc3)cc2-c2ccnc(NCCCN)c2)c1
inactive: [1] 60% | [2] 78.7% | [3] 78.5% | [4] 47.9% | [5] 27.9% | [6] 32.3% | [7] 83.4% | [8] 68% | [9] 52.1% | [10] 26.1% | [11] 75.6% | [12] 16.8% | [13] 70.2% | [14] 33.7% | [15] 51.5% | [16] 64% | [20] 44.7% | [17] 49.8% | [19] 26.1%

COc1cccc(-c2nn(-c3ccccc3)cc2-c2ccnc(NCCNS(=O)(=O)c3ccc(Cl)cc3)c2)c1
inactive: [1] 32% | [2] 41.8% | [3] 63.8% | [4] 53.5% | [5] 32.9% | [7] 12.4% | [8] 27.4% | [9] 40.3% | [11] 52.7% | [12] 11.7% | [13] 50.3% | [14] 19.3% | [15] 29.8% | [16] 45.7% | [20] 21.7% | [17] 54.1% | [19] 28.6%
active: [6] 7.77% | [10] 4.94%

COc1ccc(C(=O)c2cc(OC)c(OC)c(OC)c2)cc1/C=C/C(=O)c1cc(OC)c(OC)c(OC)c1
inactive: [1] 79.9% | [2] 89.5% | [3] 91.2% | [4] 117% | [5] 83.7% | [6] 83.8% | [7] 84% | [8] 92.9% | [9] 104% | [10] 95.5% | [11] 83.4% | [12] 99.8% | [13] 86.1% | [14] 62.8% | [15] 70% | [16] 88.7% | [17] 94% | [18] 81.6% | [19] 81.4%

Cc1nnc2nc(N)[nH]n2c1=O
inactive: [1] 103% | [2] 111% | [3] 105% | [4] 109% | [5] 113% | [6] 66.5% | [7] 92.8% | [8] 99% | [9] 98.8% | [10] 121% | [11] 104% | [12] 101% | [13] 93.9% | [14] 129% | [15] 117% | [16] 103% | [17] 114% | [18] 98.5% | [19] 99.2%

Oc1ccc(Nc2ccccc2)cc1
inactive: [1] 86% | [2] 92.6% | [3] 77.7% | [4] 104% | [5] 92.5% | [6] 119% | [7] 92.2% | [8] 111% | [9] 97.8% | [10] 109% | [11] 94.6% | [12] 79.6% | [13] 70.7% | [14] 52.6% | [16] 88.2% | [20] 82% | [17] 64.5% | [18] 110% | [19] 104%

COc1ccc2c(c1)C/C(=C\c1cc(-c3ccc4c(c3)OCO4)n[nH]1)C2=O
inactive: [1] 111% | [2] 86.5% | [3] 113% | [4] 102% | [5] 92.6% | [6] 87.2% | [7] 105% | [8] 95.7% | [9] 106% | [10] 105% | [11] 112% | [12] 60.1% | [13] 112% | [14] 79.7% | [15] 95.6% | [16] 106% | [17] 92.4% | [18] 103% | [19] 97.2%

COc1cc2[nH]c(C(=O)c3cc(OC)c(OC)c(OC)c3)c(N)c2cc1C#CC1CC1
active: [7] -4.22% | [10] 8.48% | [17] -38.7%
inactive: [1] 50.3% | [2] 50.2% | [3] 52.7% | [4] 42.1% | [5] 13.5% | [6] 17.2% | [8] 42.9% | [9] 38.7% | [11] 28.9% | [12] 30.2% | [13] 52.4% | [14] 58.4% | [15] 19.6% | [16] 40.7% | [18] 67.9% | [19] 22%

COc1cc2c(cc1OC)C(=O)/C(=C/c1cc(-c3ccc4c(c3)OCO4)n[nH]1)C2
inactive: [1] 22.4% | [2] 47.1% | [8] 27.8% | [13] 43.7% | [14] 24.6% | [18] 77.1%
active: [3] -5.69% | [4] -52.5% | [5] -82.2% | [6] -4.09% | [7] -63.6% | [9] -89.8% | [10] 7.58% | [11] 1.19% | [12] -41.5% | [15] -39.8% | [16] -53.4% | [17] -80.9% | [19] 5.68%

COc1ccc(C(=O)/C=C/c2cc(-c3cc(OC)c(OC)c(OC)c3)n[nH]2)cc1OC
inactive: [1] 71.2% | [2] 20.8% | [6] 42.8% | [8] 31.3% | [18] 24.6%
active: [3] -42.4% | [4] -56.6% | [5] -17.4% | [7] -78.5% | [9] -34.7% | [10] -65.7% | [11] 1.8% | [12] 3.36% | [13] -75.5% | [14] -4.03% | [15] -78.8% | [16] -20.1% | [17] -96.2% | [19] -7.08%

CCc1ccc(-c2ccc(Nc3ccccc3)nn2)cc1S(N)(=O)=O
inactive: [1] 86% | [2] 86.8% | [3] 107% | [4] 92.9% | [5] 51.2% | [6] 80.2% | [7] 71.5% | [8] 80.5% | [9] 94.3% | [10] 94.8% | [11] 77.1% | [12] 12.5% | [13] 71.4% | [14] 69.3% | [15] 77.3% | [16] 78.6% | [17] 84.3% | [18] 83.7% | [19] 67.1%

Cc1ccc(-c2nc3ccc(Cl)cc3c(=O)n2N2C(=O)CSC2c2ccccc2Cl)cc1 (configuration not stated)
active: [4] 2.48% | [6] -4.8%
inactive: [1] 91.1% | [2] 86.6% | [3] 86.7% | [5] 48.5% | [7] 76.9% | [8] 13.2% | [9] 70% | [10] 66.6% | [11] 73.1% | [12] 93.4% | [13] 65.8% | [14] 59.9% | [15] 98.5% | [16] 60.4% | [17] 78.8% | [19] 71.4%

COc1ccc(/C=C2\N=C(c3ccccc3)N(c3cc(OC)c(OC)cc3C(=O)N3N=C(C)CC3=O)C2=O)cc1
inactive: [1] 102% | [2] 90.1% | [3] 118% | [4] 97% | [5] 94.4% | [6] 78.2% | [7] 82.6% | [8] 104% | [9] 98.9% | [10] 112% | [11] 95.2% | [12] 81.5% | [13] 126% | [14] 87.4% | [15] 93.5% | [16] 91.4% | [17] 94.6% | [18] 128% | [19] 97.9%

CN(C)c1ccc(C(=O)c2ccc(N(C)C)c(N)c2)cc1N
active: [11] 6.99% | [17] 3.19%
inactive: [1] 40% | [2] 75.6% | [3] 49.3% | [4] 53% | [5] 13.5% | [6] 91% | [7] 49.2% | [8] 56% | [9] 42.4% | [10] 21.3% | [12] 21.4% | [13] 34.2% | [14] 55.8% | [16] 43.6% | [20] 21.9% | [18] 77.3% | [19] 13%

[B-][N+](CC)(CC)c1ccccc1
inactive: [1] 105% | [2] 106% | [3] 96.9% | [4] 101% | [5] 110% | [6] 81.9% | [7] 96.5% | [8] 102% | [9] 105% | [10] 102% | [11] 106% | [12] 105% | [13] 98.1% | [14] 119% | [15] 115% | [16] 103% | [17] 97% | [18] 105% | [19] 88.6%
